{"source": "PubChem BioAssay AID1852", "about": "(Sanford-Burnham Center for Chemical Genomics, 2009)", "note": "In all, about 2,500 compounds went through this assay and about 1,100 (44%) were called active.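 Rule for the calls: active = inhibition above 50% at 4 µM in the single-point screen; inactive = inhibition of 50% or less.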 So high a share suggests a set chosen from earlier hits. Some of the results follow.", "data": [{"test": "TNF-a-driven NF-kB reporter inhibitors, primary screen, selectivity assay for NOD1/NOD2 signaling inhibitor project, cell-based, HEK293T NF-kB-Luc, luminescence (AID 1852)", "conditions": "TNF-a induced, 14 h, at 4 µM, hits give high values", "values": [{"molecule": "Cc1ccccc1C(=O)N1CCN(c2ccc(NC(=O)c3ccc4c(c3)OCCO4)cc2)CC1", "inhibition": "-3.1% (inactive)"}, {"molecule": "S=C(NNc1ccnc2cc(Cl)ccc12)Nc1ccc(Cl)cc1Cl", "inhibition": "43.7% (inactive)"}, {"molecule": "Cc1ccc(C(=O)Sc2cccccc2=O)cc1", "inhibition": "103% (active)"}, {"molecule": "Cc1c(C)c2ccc(OCC(=O)Nc3ccc(N4CCC(C)CC4)cc3)cc2oc1=O", "inhibition": "94.7% (active)"}, {"molecule": "CCc1ccc(NC(=O)C2CCN(S(=O)(=O)c3ccc4c(c3)CC(C)N4C(C)=O)CC2)cc1", "note": "(configuration not stated)", "inhibition": "70% (active)"}, {"molecule": "Cc1ccc(NC(=O)c2ccc(S(=O)(=O)NCC3CCCO3)cc2)cc1C", "note": "(configuration not stated)", "inhibition": "4.7% (inactive)"}, {"molecule": "Oc1c(Cl)cc(Cl)c2cccnc12", "inhibition": "102% (active)"}, {"molecule": "CSc1ncc(C(=O)Nc2cccc(S(N)(=O)=O)c2)n1-c1ccccc1", "inhibition": "8.6% (inactive)"}, {"molecule": "COC(=O)C(=Cc1ccc(OCc2ccc([N+](=O)[O-])cc2)c(OC)c1)C(=O)OC", "inhibition": "18% (inactive)"}, {"molecule": "Cc1nc(Sc2ccc(Br)cc2)c(C#N)c(C)c1[N+](=O)[O-]", "inhibition": "-8.7% (inactive)"}, {"molecule": "CC(Sc1nnc2c(n1)[nH]c1ccccc12)C(=O)N(C)C1CCCCC1", "note": "(configuration not stated)", "inhibition": "32.3% (inactive)"}, {"molecule": "COc1ccc(OCc2cc(C(=O)N3CCC(c4ccccc4)CC3)no2)c(Cl)c1", "inhibition": "-96.3% (inactive)"}, {"molecule": "COc1ccc2nc(Nc3nc4ccc(NC(C)=O)cc4s3)sc2c1", "inhibition": "-14.1% (inactive)"}, {"molecule": "COc1ccc(-n2c(C)cc(C(=O)CSc3nnc(-c4cccs4)o3)c2C)cc1", "inhibition": "71.7% (active)"}, {"molecule": "COc1cc(S(=O)(=O)n2cnc(C)c2)ccc1Br", "inhibition": "-6% (inactive)"}, {"molecule": "CCOC(=O)C1(CCc2ccccc2)CCN(C(=O)CN2C(=O)CSC2=O)CC1", "inhibition": "-1.6% (inactive)"}, {"molecule": "CN(Cc1ccc(F)cc1)S(=O)(=O)c1nnc(NC(=O)c2ccccc2)s1", "inhibition": "21% (inactive)"}, {"molecule": "Oc1nc(Nc2cccc(Cl)c2)sc1/C=C1\\C=Nc2ccccc21", "inhibition": "-12.4% (inactive)"}, {"molecule": "Cc1ccc(Sc2c(C=O)c3ccccc3n2C)cc1", "inhibition": "86.4% (active)"}, {"molecule": "Fc1ccccc1/C=N/Nc1nc(-c2ccccn2)nc2ccccc12", "inhibition": "98.7% (active)"}, {"molecule": "c1cc(-c2nnc3sc(C4CCCCC4)nn23)ccn1", "inhibition": "57.5% (active)"}, {"molecule": "CCN1CCN(Cc2ccc(NC(=O)c3ccc(C)c(NC(=O)c4ccno4)c3)cc2C(F)(F)F)CC1", "inhibition": "-16.6% (inactive)"}, {"molecule": "COc1ccc(CNc2nc3c(c(=O)n(Cc4ccc(Br)cc4)c(=O)n3C)n2C)cc1", "inhibition": "15.5% (inactive)"}, {"molecule": "Cc1ccc(-c2cc(C(=O)N/N=C/c3ccc([N+](=O)[O-])o3)c3ccccc3n2)o1", "inhibition": "6.6% (inactive)"}, {"molecule": "CCOc1cc(/C=C2\\CN(CC)C/C(=C\\c3ccc(O)c(OCC)c3)C2=O)ccc1O", "inhibition": "96.7% (active)"}, {"molecule": "COc1ccc(C(=O)O/N=C(\\N)c2ccc(Br)cc2)cc1", "inhibition": "-10.5% (inactive)"}, {"molecule": "CCOc1ccc(CCNC(=O)c2ccc3c(=O)[nH]c4c(C(=O)NC(C)C)sc(=S)n4c3c2)cc1", "inhibition": "50.9% (active)"}, {"molecule": "O=C(Oc1c(-c2ccccc2)c(=O)n2c3c(cccc13)CC2)c1ccc(Cl)cc1", "inhibition": "90.1% (active)"}, {"molecule": "O=C(/C=C/c1ccco1)NCC1COc2ccccc2O1", "note": "(configuration not stated)", "inhibition": "-14.9% (inactive)"}, {"molecule": "CCC(C)(C)c1ccc(OCCCC[n+]2cccc(C)c2)c(C(C)(C)CC)c1", "inhibition": "41.5% (inactive)"}, {"molecule": "CC(C)C(=O)NC(c1cccs1)c1cc([N+](=O)[O-])c2cccnc2c1O", "note": "(configuration not stated)", "inhibition": "54.8% (active)"}, {"molecule": "Cc1cccc(C(=O)NNC2=C(C(=O)C(F)(F)F)CCC2)c1O", "inhibition": "93.3% (active)"}, {"molecule": "COc1ccc2[nH]c3c(c2c1)CCN1C(=O)N([C@@H](C)C(=O)NC2CC2)C(=O)[C@]31C", "inhibition": "24.6% (inactive)"}, {"molecule": "COc1ccc(CS(=O)/C(Cl)=C(/Cl)C(=O)Nc2ccc(OC)nc2)cc1", "note": "(configuration not stated)", "inhibition": "101% (active)"}, {"molecule": "COc1ccc(-c2cc(N)n(S(=O)(=O)c3c(F)c(F)c(F)c(F)c3F)n2)cc1OC", "inhibition": "83.8% (active)"}, {"molecule": "COc1ccc(NC(=O)CN(C)C(=O)c2ccccc2OC)cc1", "inhibition": "-11.8% (inactive)"}, {"molecule": "CN(c1ccccc1)S(=O)(=O)c1ccc(NC(=O)c2nc(S(C)(=O)=O)ncc2Cl)cc1", "inhibition": "60.4% (active)"}, {"molecule": "CC(C)(C)c1ccc(-n2ncc3c2CCCC3NC(=O)C2(C(N)=O)CC2)cc1", "note": "(configuration not stated)", "inhibition": "61.3% (active)"}, {"molecule": "COc1ccc(-n2ncc3c(N(C)C4CCCCC4)ncnc32)cc1", "inhibition": "23.2% (inactive)"}, {"molecule": "COc1ccccc1NS(=O)(=O)c1cccc(NC(=O)Nc2ccc(Cl)cc2)c1", "inhibition": "46.4% (inactive)"}, {"molecule": "Oc1c(N=NC(=S)Nc2ccccc2F)c2ccccc2n1Cc1ccccc1F", "inhibition": "7.6% (inactive)"}, {"molecule": "COc1ccccc1-c1cc(C(F)(F)F)nc(S(=O)(=O)CCCC(=O)N2CCOCC2)n1", "inhibition": "51.1% (active)"}, {"molecule": "CC(=O)c1ccc(N2CCN(c3ccnc4cc(Cl)ccc34)CC2)cc1", "inhibition": "45.2% (inactive)"}, {"molecule": "C=CC[n+]1c(/C=C2\\C=Cc3cc(C)ccc3N2CC)ccc2ccccc21", "inhibition": "74.1% (active)"}, {"molecule": "N=C1SC(c2ccccc2)C(=O)N1c1ncc(Cc2ccccc2)s1", "note": "(configuration not stated)", "inhibition": "107% (active)"}, {"molecule": "Cc1ccc(S(=O)(=O)Nc2cccc3cccnc23)cc1", "inhibition": "105% (active)"}, {"molecule": "CCCOc1cccc(-c2cc(C(=O)N/N=C/c3ccccn3)c3ccccc3n2)c1", "inhibition": "102% (active)"}, {"molecule": "CN(C)S(=O)(=O)c1cccc(NC(=O)c2ccc(COc3ccccc3)cc2)c1", "inhibition": "80.7% (active)"}, {"molecule": "O=[N+]([O-])c1ccc(NC(=S)NCCc2ccc(Cl)cc2)cc1", "inhibition": "87.9% (active)"}, {"molecule": "O=C(CSc1nc2nc(-c3cccs3)cc(C(F)(F)F)c2c(=O)[nH]1)Nc1ccc(F)c(F)c1", "inhibition": "86% (active)"}, {"molecule": "Nc1[nH]nc2ncc3cc4ccccc4nc3c12", "inhibition": "36.8% (inactive)"}, {"molecule": "Cn1nnnc1Sc1ncnc2scc(-c3ccccc3)c12", "inhibition": "22.8% (inactive)"}, {"molecule": "COc1cccc2sc(N(CCCN(C)C)C(=O)CCS(=O)(=O)c3ccccc3)nc12", "inhibition": "44.2% (inactive)"}, {"molecule": "Cc1cc(C)c(C(=O)/C=C/c2ccc(C(C)C)cc2)c(=O)[nH]1", "inhibition": "72.7% (active)"}, {"molecule": "Oc1c(C(c2ccc(Cl)cc2)N2CCCC2)cc(Cl)c2cccnc12", "note": "(configuration not stated)", "inhibition": "20% (inactive)"}, {"molecule": "CN(C)/C=C/c1c([N+](=O)[O-])c2ccc(O)cc2n1-c1ccccc1", "inhibition": "83.5% (active)"}, {"molecule": "S=C(NCCc1ccccc1)Nc1cccc2cnccc12", "inhibition": "69.1% (active)"}, {"molecule": "CN(C)CC(CCC(CN(C)C)C(=O)c1ccccc1)C(=O)c1ccccc1", "note": "(configuration not stated)", "inhibition": "102% (active)"}, {"molecule": "COc1ccc(CCNS(=O)(=O)c2ccc(Br)s2)cc1", "inhibition": "35% (inactive)"}, {"molecule": "Clc1ccc(Nc2ncnc3ccc(Br)cc23)cc1", "inhibition": "49.1% (inactive)"}, {"molecule": "COc1cc(OC)c(OC)cc1/C=C1\\CCC/C(=C\\c2cc(OC)c(OC)cc2OC)C1=O", "inhibition": "41.8% (inactive)"}, {"molecule": "O=C(N/N=C\\c1ccc([N+](=O)[O-])s1)C1COc2ccccc2O1", "note": "(configuration not stated)", "inhibition": "17.5% (inactive)"}, {"molecule": "O=c1cc(-c2ccccc2Cl)oc2c([N+](=O)[O-])c(O)cc(O)c12", "inhibition": "105% (active)"}, {"molecule": "CCOC(=O)/C=C/C(=O)Nc1ccc(S(=O)(=O)Nc2c(C)cc(C)cc2C)cc1", "inhibition": "25.7% (inactive)"}, {"molecule": "CCSCCc1nnc(NC(=O)Nc2cccc(C(F)(F)F)c2)s1", "inhibition": "7.5% (inactive)"}, {"molecule": "Cc1nc(N2CCN(c3ccccc3O)CC2)c2c(-c3ccccc3)csc2n1", "inhibition": "-13.5% (inactive)"}, {"molecule": "CCOC(=O)N1CCN(C(=O)c2ccc(Oc3ccc([N+](=O)[O-])cc3)cc2)CC1", "inhibition": "-11.6% (inactive)"}, {"molecule": "COc1ccc(C)cc1NC(=O)CSc1ccc(-c2ccco2)nn1", "inhibition": "-4.4% (inactive)"}, {"molecule": "CCN(CC)c1ccc(S(=O)(=O)N2CCOCC2)cc1NC(=O)CN1CCc2ccccc2C1", "inhibition": "21.6% (inactive)"}, {"molecule": "O=C(CCl)N1N=C(c2cccs2)CC1c1ccco1", "note": "(configuration not stated)", "inhibition": "55.2% (active)"}, {"molecule": "Cc1cc(C)n(Cc2ccc(NC(=O)c3ccc(COc4ccccc4Br)cc3)cc2)n1", "inhibition": "46.2% (inactive)"}, {"molecule": "CC(=O)c1ccc(NC(=O)C2CCCN(c3ncnc4c3nc3n4CCCCC3)C2)cc1", "note": "(configuration not stated)", "inhibition": "22.3% (inactive)"}, {"molecule": "O=C(Nc1ccc(N2CCN(C(=O)c3ccc(Cl)cc3)CC2)cc1)c1ccc2c(c1)OCCO2", "inhibition": "86.8% (active)"}, {"molecule": "N#C/C(=C(/O)COc1ccc(Cl)cc1)c1nc2ccccc2s1", "inhibition": "73.1% (active)"}, {"molecule": "Cc1ccc(S(=O)(=O)N2C(=O)/C(=C3\\SC(=S)NC3=O)c3ccccc32)cc1", "inhibition": "82.3% (active)"}, {"molecule": "CCOC(=O)c1c(NC(=S)NCCc2ccccc2)sc2c1CC(C(C)C)OC2", "note": "(configuration not stated)", "inhibition": "82.3% (active)"}, {"molecule": "CCc1nc2ccccc2c(C(=O)OCC(=O)Nc2cccc(S(=O)(=O)N3CCOCC3)c2)c1C", "inhibition": "-0.6% (inactive)"}, {"molecule": "COc1ccccc1NS(=O)(=O)c1cccc(NC(=O)c2sc3ccccc3c2Cl)c1", "inhibition": "39.2% (inactive)"}, {"molecule": "CC(=O)NC(c1ccc(C)cc1)c1cc(Cl)c2cccnc2c1O", "note": "(configuration not stated)", "inhibition": "77.9% (active)"}, {"molecule": "Cc1nc([N+](=O)[O-])c(Br)n1Cc1ccccc1", "inhibition": "22.9% (inactive)"}, {"molecule": "COc1cc([N+](=O)[O-])ccc1-c1ccc(/C=N/NC(=O)c2ccccc2O)o1", "inhibition": "0.6% (inactive)"}, {"molecule": "CCCNc1c(NS(=O)(=O)c2ccc3c(c2)CCCC3)c(=O)oc2ccccc12", "inhibition": "-3.6% (inactive)"}, {"molecule": "O=C(Nc1nc(-c2ccccc2)cs1)C1CCCN(S(=O)(=O)c2ccccc2)C1", "note": "(configuration not stated)", "inhibition": "87.9% (active)"}, {"molecule": "Cc1ccc(-n2nc3c(=O)n(C(C)C(=O)NCCc4cccs4)nc(C)c3c2C)cc1", "note": "(configuration not stated)", "inhibition": "60.4% (active)"}, {"molecule": "Fc1cc(F)c2nc(Nc3nc4c(F)cccc4s3)sc2c1", "inhibition": "-17.5% (inactive)"}, {"molecule": "Cc1ccc(-n2c(C)c([N+](=O)[O-])c3ccc(O)c(CN(C)C)c32)cc1", "inhibition": "66.1% (active)"}, {"molecule": "CC(=O)N1CC(C)Sc2ccc(S(=O)(=O)NCCc3ccc(C)cc3)cc21", "note": "(configuration not stated)", "inhibition": "44.7% (inactive)"}, {"molecule": "Cc1ccc(Cl)cc1N1CCN(C(=O)CSc2nnc3n2C(C)(C)Cc2ccccc2-3)CC1", "inhibition": "95.1% (active)"}, {"molecule": "COc1cc(/C=C2\\CC(C(C)(C)C)C/C(=C\\c3cc(OC)c(OC)c(OC)c3)C2=O)cc(OC)c1OC", "note": "(configuration not stated)", "inhibition": "87.2% (active)"}, {"molecule": "COc1ccc(/C=C2\\CN(Cc3ccccc3)C/C(=C\\c3ccc(OC)c(O)c3)C2=O)cc1O", "inhibition": "77.4% (active)"}, {"molecule": "Cn1cc(C(=O)CCl)c2ccccc21", "inhibition": "77.1% (active)"}, {"molecule": "COc1ccc(N2CCN(c3cc(=O)n(Cc4ccc(F)cc4)c(=O)[nH]3)CC2)cc1", "inhibition": "6.1% (inactive)"}]}]}
